What follows are compounds tested against Potassium voltage-gated channel subfamily KQT member 2 (Rattus norvegicus) (UniProt O88943) (assay: blockade of KCNQ2 thallium flux – cell-based, FluxOR thallium flux, CRC set 2, selectivity assay for KCNK9 inhibitor project, SAR follow-up (AID 588800)). Settings: KCNQ2-expressing cells; series mostly up to 30 µM; thallium flux ratio, lower = inhibition: at the top concentration;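 active = peak inhibition of the KCNQ2 potassium channel above 30% at some tested dose, plus a fitted dose response curve; inactive = no inhibition at any dose, or no curve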.
Potassium voltage-gated channel subfamily KQT member 2 (Rattus norvegicus), sequence (O88943 whole entry, looked up): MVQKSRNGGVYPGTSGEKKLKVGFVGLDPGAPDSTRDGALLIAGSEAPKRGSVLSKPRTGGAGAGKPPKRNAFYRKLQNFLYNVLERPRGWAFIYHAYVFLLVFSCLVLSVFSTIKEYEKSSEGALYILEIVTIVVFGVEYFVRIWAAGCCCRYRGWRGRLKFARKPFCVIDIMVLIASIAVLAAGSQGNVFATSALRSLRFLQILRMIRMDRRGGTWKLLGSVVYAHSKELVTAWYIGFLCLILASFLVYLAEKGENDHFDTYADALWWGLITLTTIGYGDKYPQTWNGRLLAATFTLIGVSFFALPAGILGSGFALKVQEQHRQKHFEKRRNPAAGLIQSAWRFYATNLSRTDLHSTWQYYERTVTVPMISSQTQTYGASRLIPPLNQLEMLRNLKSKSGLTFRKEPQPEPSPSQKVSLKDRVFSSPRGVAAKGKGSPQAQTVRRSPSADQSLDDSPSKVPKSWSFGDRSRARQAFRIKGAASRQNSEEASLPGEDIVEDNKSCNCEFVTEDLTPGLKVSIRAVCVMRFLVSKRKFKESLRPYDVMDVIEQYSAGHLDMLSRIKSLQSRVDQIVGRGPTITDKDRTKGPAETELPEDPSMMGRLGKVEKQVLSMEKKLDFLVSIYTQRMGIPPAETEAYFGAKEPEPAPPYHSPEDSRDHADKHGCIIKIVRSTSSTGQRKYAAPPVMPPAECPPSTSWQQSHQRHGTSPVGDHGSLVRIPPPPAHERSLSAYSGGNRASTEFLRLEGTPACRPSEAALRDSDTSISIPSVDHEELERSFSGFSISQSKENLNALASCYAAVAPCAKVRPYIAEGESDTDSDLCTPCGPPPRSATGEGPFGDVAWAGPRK

Thallium flux ratio, lower = inhibition, inactive:
COc1ccccc1C(=O)Nc1cccc(NC(=O)c2cccc(C)c2)c1 0.189, Cc1ccccc1C(=O)Nc1cccc(NC(=O)c2ccccc2)c1 0.195, Cc1cccc(C(=O)Nc2cccc(NC(=O)c3ccc(N(C)C)cc3)c2)c1 0.206, O=C(Nc1cccc(NC(=O)c2ccccn2)c1)c1ccccc1 0.202, COc1ccccc1NC(=O)c1cccc(NC(=O)CC2CCCC2)c1 0.162, CCOc1ccccc1NC(=O)c1cccc(NC(=O)c2ccc(Cl)cc2)c1 0.18, CC(C1CC2CCC1C2)n1c(-c2ccccc2)n[nH]c1=S (stereo not given) 0.203, O=C(Nc1cccc(NC(=O)c2ccncc2)c1)c1ccccc1 0.191, COc1ccc(C(=O)Nc2cccc(NC(=O)c3ccccc3)c2)cc1 0.15, Cc1ccccc1-c1n[nH]c(=S)n1C(C)C1CC2CCC1C2 (stereo not given) 0.186, O=C(Nc1cccc(NC(=O)c2ccccc2Cl)c1)c1ccccc1 0.169, COc1ccccc1C(=O)Nc1cccc(NC(=O)c2ccccc2C(C)C)c1 0.177, CC(c1ccccc1)n1c(-c2ccco2)n[nH]c1=S (stereo not given) 0.187, CN(C)c1ccc(C(=O)Nc2cccc(NC(=O)c3ccccc3)c2)cc1 0.189, CCOc1ccccc1C(=O)Nc1cccc(NC(=O)C2CCCC2)c1 0.144, CC(C1CC2CCC1C2)n1c(-c2cccc(Cl)c2)n[nH]c1=S (stereo not given) 0.207, COc1ccccc1-c1n[nH]c(=S)n1C(C)C1CC2CCC1C2 (stereo not given) 0.173, CCOc1ccccc1NC(=O)c1cccc(NC(=O)c2ccccc2Cl)c1 0.15, CCOc1ccccc1NC(=O)c1cccc(NC(=O)C2CCCCC2)c1 0.19, CC(C)(C)c1ccc(C(=O)Nc2cccc(NC(=O)c3ccccc3)c2)cc1 0.169, CCOc1ccccc1NC(=O)c1cccc(NC(=O)c2cccc(C)c2)c1 0.176, Cc1cccc(C(=O)Nc2cccc(NC(=O)c3ccc(C(C)(C)C)cc3)c2)c1 0.244, CCOc1ccccc1NC(=O)c1cccc(NC(=O)c2ccc(C)cc2)c1 0.179, Cc1ccc(-c2n[nH]c(=S)n2C(C)C2CC3CCC2C3)cc1 (stereo not given) 0.174, COc1ccc(-c2n[nH]c(=S)n2C(C)C2CC3CCC2C3)cc1 (stereo not given) 0.157, COc1ccc(C(=O)Nc2cccc(NC(=O)c3cccc(C)c3)c2)cc1 0.179, CCOc1ccccc1NC(=O)c1cccc(NC(=O)C2CC2)c1 0.189, O=C(Nc1ccccc1Cl)c1cccc(NC(=O)C2CCCC2)c1 0.161, O=C(Nc1cccc(NC(=O)c2ccc(Cl)cc2)c1)c1ccccc1 0.153, O=C(Nc1cccc(NC(=O)c2ccsc2)c1)c1ccccc1 0.203, COc1ccccc1NC(=O)c1cccc(NC(=O)C2CCCCC2)c1 0.174, CCOc1ccccc1NC(=O)c1cccc(NC(=O)c2cccc(Cl)c2)c1 0.168, O=C(Nc1cccc(NC(=O)c2ccc(F)cc2)c1)c1ccccc1 0.185, CC(C1CC2CCC1C2)n1c(C2CCOC2)n[nH]c1=S (stereo not given) 0.177, Cc1cccc(C(=O)Nc2cccc(NC(=O)c3ccccc3C)c2)c1 0.203
